Source: PubChem BioAssay AID1159580 (chemical genetic matrix, 2015)
Values joined by “and” are separate entries in the source; they are usually repeats but may differ in a detail not shown here. Equal values may be shown once. The whole screen tested about 5,500 compounds, of which about 2,000 (36%) were called active. Another 18% or so got no clear call; they are omitted. No stated cut-off is given here; in the data, active means normalized growth mostly below about 0.91 (no sharp cut-off); inconclusive means no clear call, values can overlap the other calls; inactive means mostly above about 0.92. Some of the results follow.

Assay: chemical genetic growth profiling, strain panel (AID 1159580);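 further: tested at 20 µM; growth read once vehicle control cultures reached saturation at 30 °C; 1 = growth at the plate median or of vehicle wells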
Details: S. cerevisiae deletion strains, growth OD

Measured: normalized growth

CC(=O)OC(C)(C)[C@@H]1Cc2cc3ccc(=O)oc3cc2O1
inactive: locus YAL021C, strain ccr4, stronger effect = lower value 1.01 | locus YAL026C, strain drs2, stronger effect = lower value 0.984 | locus YAL030W, strain snc1, stronger effect = lower value 0.963 | locus YBL061C, strain skt5, stronger effect = lower value 0.969 | locus YBR009C, strain hhf1, stronger effect = lower value 0.909 | locus YBR021W, strain FUR4, stronger effect = lower value 0.99 | locus YBR023C, strain chs3, stronger effect = lower value 0.972 | locus YBR171W, strain sec66, stronger effect = lower value 0.968 | locus YBR229C, strain ROT2, stronger effect = lower value 1 | locus YBR231C, strain swc5, stronger effect = lower value 0.968 | locus YBR279W, strain paf1, stronger effect = lower value 0.975 | locus YCL011C, strain gbp2, stronger effect = lower value 0.954 | locus YCL016C, strain dcc1, stronger effect = lower value 0.977 | locus YCL029C, strain bik1, stronger effect = lower value 1.01 | locus YCL061C, strain MRC1, stronger effect = lower value 0.978 | locus YCL069W, strain vba3, stronger effect = lower value 0.963 | locus YCR088W, strain abp1, stronger effect = lower value 0.982 | locus YDL005C, strain med2, stronger effect = lower value 0.977 | locus YDL035C, strain GPR1, stronger effect = lower value 1.01 | locus YDL040C, strain nat1, stronger effect = lower value 0.968 | locus YDL074C, strain BRE1, stronger effect = lower value 1.03 | locus YDL101C, strain DUN1, stronger effect = lower value 0.999 | locus YDL185W, strain tfp1, stronger effect = lower value 1 | locus YDL192W, strain arf1, stronger effect = lower value 0.989 | locus YDR001C, strain nth1, stronger effect = lower value 0.965 | locus YDR069C, strain doa4, stronger effect = lower value 0.962 | locus YDR101C, strain arx1, stronger effect = lower value 1.01 | locus YDR137W, strain rgp1, stronger effect = lower value 0.992 | locus YDR150W, strain NUM1, stronger effect = lower value 1.01 | locus YDR159W, strain sac3, stronger effect = lower value 0.936 | locus YDR162C, strain NBP2, stronger effect = lower value 1 | locus YDR195W, strain ref2 0.959 | locus YDR297W, strain sur2, stronger effect = lower value 0.972 | locus YDR318W, strain mcm21, stronger effect = lower value 0.991 | locus YDR334W, strain swr1, stronger effect = lower value 0.972 | locus YDR335W, strain msn5, stronger effect = lower value 0.992 | locus YDR388W, stronger effect = lower value 1 | locus YDR392W, strain spt3, stronger effect = lower value 0.789 | locus YDR502C, strain sam2, stronger effect = lower value 1.01 | locus YEL003W, strain gim4, stronger effect = lower value 0.968 | locus YEL037C, strain rad23, stronger effect = lower value 0.965 | locus YEL061C, strain CIN8 (second series), stronger effect = lower value 0.97 | locus YEL061C, strain CIN8, stronger effect = lower value 1 | locus YER015W, strain faa2, stronger effect = lower value 0.989 | locus YER016W, strain bim1, stronger effect = lower value 0.982 | locus YER110C, stronger effect = lower value 0.995 | locus YER111C, strain swi4, stronger effect = lower value 0.974 | locus YER155C, strain BEM2 (second series), stronger effect = lower value 0.94 | locus YER155C, strain BEM2, stronger effect = lower value 0.999 | locus YER167W, strain BCK2, stronger effect = lower value 0.998 | locus YFR010W, strain ubp6, stronger effect = lower value 0.969 | locus YGL078C, strain dbp3, stronger effect = lower value 1.02 | locus YGL086W, strain mad1, stronger effect = lower value 1.01 | locus YGL167C, strain pmr1, stronger effect = lower value 0.949 | locus YGL173C, strain kem1, stronger effect = lower value 0.961 | locus YGL227W, strain vid30, stronger effect = lower value 0.966 | locus YGL240W, strain doc1, stronger effect = lower value 0.96 | locus YGL248W, strain PDE1, stronger effect = lower value 0.997 | locus YGL253W, strain hxk2, stronger effect = lower value 0.985 | locus YGR135W, strain pre9, stronger effect = lower value 0.989 | locus YGR229C, strain SMI1, stronger effect = lower value 1.04 | locus YGR252W, strain gcn5, stronger effect = lower value 0.916 | locus YHR013C, strain ard1, stronger effect = lower value 0.92 | locus YHR027C, strain rpn1, stronger effect = lower value 0.984 | locus YHR030C, strain SLT2, stronger effect = lower value 0.998 and 0.969 | locus YHR079C, strain IRE1 (second series), stronger effect = lower value 1 | locus YHR079C, strain IRE1, stronger effect = lower value 0.978 | locus YHR094C, strain hxt1, stronger effect = lower value 1.01 | locus YHR129C, strain ARP1, stronger effect = lower value 0.996 | locus YHR142W, strain chs7, stronger effect = lower value 0.993 | locus YHR200W, strain rpn10, stronger effect = lower value 0.989 | locus YIL066C, strain RNR3, stronger effect = lower value 1.01 | locus YIL073C, strain SPO22, stronger effect = lower value 1.04 | locus YIL125W, strain kgd1, stronger effect = lower value 1.02 | locus YIR030C, strain dcg1, stronger effect = lower value 0.997 | locus YJL092W, strain hpr5, stronger effect = lower value 0.986 | locus YJL095W, strain BCK1 (second series), stronger effect = lower value 0.983 | locus YJL095W, strain BCK1, stronger effect = lower value 1.01 and 1.05 | locus YJL115W, strain asf1, stronger effect = lower value 0.983 | locus YJL129C, strain trk1, stronger effect = lower value 0.981 | locus YJL134W, strain LCB3, stronger effect = lower value 1.01 | locus YJL154C, strain vps35, stronger effect = lower value 0.966 | locus YJL164C, strain tpk1, stronger effect = lower value 0.996 | locus YJL166W, strain qcr8, stronger effect = lower value 0.979 | locus YJL168C, strain set2, stronger effect = lower value 1 | locus YJL187C, strain SWE1 (second series), stronger effect = lower value 1 | locus YJL187C, strain SWE1, stronger effect = lower value 0.971 | locus YJR043C, strain POL32, stronger effect = lower value 0.991
